Data published in PubChem BioAssay AID1508622 (National Center for Advancing Translational Sciences (NCATS), 2021).
The source made the active and inactive calls. Calls follow the shape of the dose curve; as a rule, active = well fitted activation curve with a large enough effect; inconclusive = small, poorly fitted or top-dose-only effect; inactive = no such curve, though single readings can be large or run the other way.

Assay: Confirmatory qHTS for Identification of Small Molecule Activators of Huntingtin-Antisense Promoter Activity
Conditions: HEK293 HTT-AS promoter firefly luciferase reporter, 24 h; series mostly up to 57.5 µM
Outline: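 Activity normalized between vehicle control (0%) and zero RLU (-100%) from firefly luminescence (Dual-Glo). Compounds, up to 57.5 uM final, incubated 24 h at 37C on HEK293 reporter cells plated 24 h earlier.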

Potency, inactive:
COc1cccc(NS(=O)(=O)c2ccc3[nH]cc(C(=O)NCCc4ccc(C)cc4)c(=O)c3c2)c1
Cn1c(SCc2ccc(F)cc2)nc2ccc(C(=O)NCc3ccc(F)cc3)cc21
COc1cccc(CNC(=O)c2ccc(-c3nc(COc4ccccc4)c(C)o3)cc2)c1
COC(=O)c1c(C)oc2ccc(N(C(=O)c3ccncc3)S(=O)(=O)c3cc(C)c(C)cc3C)cc12
CCc1ccc(-n2nc(C)c3c(C(=O)Nc4cccc(C(F)(F)F)c4)cc(C)nc32)cc1
CCOc1ccc(N(Cc2ccccc2)C(=O)c2nc(SC)ncc2Cl)cc1
Cc1cc(NC(=O)c2cc(-c3ccc(Cl)cc3)on2)nn1Cc1ccc(Cl)cc1
Cc1ccc(CCNC(=O)c2cc3c(s2)-c2ccccc2OC3)cc1
CCOc1ccc(CN2CCc3nc(N4CCN(c5ccccn5)CC4)ncc3C2)cc1OC
Cc1ccccc1NC(=O)c1c(NC(=O)C(F)(F)F)sc2c1CCCCC2
COc1ccc(-c2cc(C)no2)cc1S(=O)(=O)N1CCN(c2ccccc2F)CC1
COc1ccc(N(Cc2ccccc2)C(=O)c2nc(SC)ncc2Cl)cc1
CCOCCCNC(=O)Nc1cc(C(=O)NCc2ccc(C(C)C)cc2)ccc1N1CCCC1
Cc1cccc(NC(=O)c2ccc(F)c(S(=O)(=O)N(C)C3CCCCC3)c2)c1
Cc1cc(NC(=O)c2cc(Cl)ccc2Cl)ccc1-c1cc2ccccc2oc1=O
Cc1cc(NC(=O)CCc2nc3cccnc3n2-c2ccccc2)ccc1Br
Cc1nc(-c2ccc(F)cc2)sc1CCNC(=O)c1ccc(C(C)(C)C)cc1
CCOc1ccc(C(=O)NCC(c2ccc3c(c2)OCO3)N2CCN(c3ccccc3F)CC2)cc1 (stereo not drawn)
Cc1c(C(=O)Nc2ccc(F)cc2)oc2ccc(S(=O)(=O)N3CCCCCC3)cc12
O=C(Nc1cccc(C(F)(F)F)c1)C1CCCN1S(=O)(=O)c1cccc2nsnc12 (stereo not drawn)
COc1ccccc1NC(=O)CSc1nnc(NC(=O)Nc2ccc(C)cc2)s1
Cc1cccc(NC(=O)Cn2c(=O)oc3cc(S(=O)(=O)N4CCCCCC4)ccc32)c1
O=S(=O)(NCc1ccc(Cl)cc1)c1ccc(N2CCCCS2(=O)=O)cc1
